Rows were chosen to be rich in hits. Some 10% of all compounds tested hit in one or more screens of this group.
Gal4-VP16 FLuc: counter-screen for ROR gamma inhibitors: Gal4-VP16 reporter; AID 2546; Drosophila S2 Gal4-VP16 UAS-luciferase, luminescence, 20 h; Potency, µM (titrated, usually from 53.6 µM), for inactives: at the highest dose activity, negative = inhibition, actives largely listed as inhibitors; 310,000 tested, 3.5% active;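 also: Gal4-VP16 expression switched on by copper sulfate through the metallothionein promoter; % is scaled to controls: 0 for no effect and ±100 for the full control effect; nearly all actives have a fitted effect of over 50% in size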
SW480 rereplic: DNA re-replication induction in SW480 cells; SW480 DNA re-replication, Hoechst DNA content imaging, 48 h; Potency, µM (series often up to 46.1 µM), for the others: at the top dose re-replication activation, usual class: activators; 340,000 tested, 1.8% active; AID 624297; also: % of control where 0% means no effect; nearly all actives have a fitted effect of over 55% in size
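Image-based DNA-content assay: after two days of treatment, nuclei were labelled with the DNA dye Hoechst and imaged, and hits were compounds raising the count of nuclei showing high fluorescence intensity.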
MCF10A rereplic: DNA re-replication induction in MCF 10a cells; MCF 10A DNA re-replication, Hoechst nuclear intensity, 48 h; Potency, µM (highest dose often 46.1 µM), for inactives: at the top dose activity, positive = re-replication, usual class: activators; 350,000 tested, 2.9% active; AID 624296; also: % of control where 0% means no effect; nearly all actives have a fitted effect of over 50% in size
RORg inh: blocks mouse ROR gamma transcriptional activity; P51450; Drosophila S2 Gal4-RORgamma UAS-luciferase reporter, 20 h; Potency, µM (highest dose often 53.6 µM), inactives show at the top dose activity change, negative = inhibition, most hits filed as inhibitors; 310,000 tested, 5.4% active; also: % is scaled to controls: 0 for no effect and ±100 for the full control effect; nearly all actives have a fitted effect of over 60% in size
Target sequence (P51450 whole entry, looked up, the tested form may be a part): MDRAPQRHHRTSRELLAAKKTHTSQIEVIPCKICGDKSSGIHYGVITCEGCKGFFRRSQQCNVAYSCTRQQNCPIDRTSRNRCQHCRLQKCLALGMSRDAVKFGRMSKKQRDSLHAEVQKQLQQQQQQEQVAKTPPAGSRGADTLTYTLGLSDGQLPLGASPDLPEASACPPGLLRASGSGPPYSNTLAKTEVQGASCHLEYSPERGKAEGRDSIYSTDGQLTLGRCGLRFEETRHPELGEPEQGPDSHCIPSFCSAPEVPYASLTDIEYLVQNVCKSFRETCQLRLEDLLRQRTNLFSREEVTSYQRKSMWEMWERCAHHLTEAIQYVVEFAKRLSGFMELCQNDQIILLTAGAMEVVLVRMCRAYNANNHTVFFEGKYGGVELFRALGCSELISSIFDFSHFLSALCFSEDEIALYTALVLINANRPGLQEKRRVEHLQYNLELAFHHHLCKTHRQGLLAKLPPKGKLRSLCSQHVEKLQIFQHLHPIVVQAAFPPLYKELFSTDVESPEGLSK
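A Gal4/UAS one-hybrid system in insect cells: metallothionein-promoter Gal4–ROR gamma fusion plus Photinus luciferase reporter. Copper sulfate 700 uM final, 20 hr ambient incubation, luminescent detection after 10 min with reagent.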
ELG1 DNA repair: blocks ELG1-dependent DNA repair in HEK293T cells; HEK293T ELG1-luciferase reporter, luminescence, 16 h; DNA damage induced by 5-fluorouridine; Potency, µM (series often up to 46.1 µM), inactives show at the top dose activity change, negative = inhibition, actives largely listed as inhibitors; 330,000 tested, 2.3% active; AID 504467; also: % is scaled to controls: 0 for no effect and ±100 for the full control effect; nearly all actives have a fitted effect of over 55% in size
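Cells (2,000 per well) received 5-fluorouridine plus test compound or DMSO and were incubated 16 hr at 37 °C, 5% CO2. Luciferase activity was read by luminescence 30 min after ONE-Glo addition; signal suppression marked inhibition of damage-induced ELG1 function.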
The depositor's hits bear a star; ? = inconclusive; · = no result given; [ ] = dose if it differs, or a comment. Calls follow the shape of the dose curve; as a rule, active = well fitted curve in the direction sought with a large enough effect; inconclusive = small, poorly fitted or top-dose-only effect, or another doubt; inactive = no such curve, though single readings can be large; an effect the other way counts as inactive or inconclusive. Potency is read from the fitted curve at half-maximal effect.

SMILES	Gal4-VP16 FLuc	SW480 rereplic	MCF10A rereplic	RORg inh	ELG1 DNA repair
CCC(C)NCCCCOc1ccc(C)cc1[N+](=O)[O-] (stereo unspecified)	-10.8%	-5.1%	22.6%	-3.9%	4.6%
O=C(C1CCC1)N1CCN(S(=O)(=O)c2cc(F)ccc2F)CC1	·	-3.0%	-4.9%	·	13.8%
COc1ccc(C(=O)CSc2nnc(-c3cccnc3)n2Cc2ccco2)cc1	0.4%	-3.4%	-1.6%	6.9%	0.0%
COc1ccccc1NC(=S)NCCSc1ccc(C)cc1	11.2µM*	?	-7.1%	12.6µM*	?
O=C(Cc1n[nH]c(=O)[nH]c1=O)N/N=C/c1c(O)ccc2ccccc12	3.4%	27.5%	16.4%	30.1%	?
CCC/C=C(\CCC)C(NS(=O)(=O)c1ccc(Cl)cc1)c1ccc(C(=O)OC)cc1 (stereo unspecified)	-18.0%	·	·	?	·
O=[N+]([O-])c1ccc(-c2c(O)c3ccccc3c3nc4ccccc4nc23)cc1	10.4%	9.7%	16.7%	1.0%	23.1µM*
O=C(Nc1ccc(C(=O)N2CCC(N3CCOCC3)CC2)cc1)c1ccc(Br)o1	·	8.7%[9.22 µM]	-1.3%	·	?
CCc1ccc(N2CCN(C(=O)N3CCOCC3)CC2)cc1	-11.8%[10 µM]	-1.8%	3.6%	19.3%	1.7%
CSCC[C@H](NC(=O)[C@@H]1Cc2ccccc2CN1)C(=O)NC[C@H]1CC[C@H](C(=O)O)CC1	-5.3%	-11.4%	-0.9%	0.2%	-3.2%
O=C(NC(=S)NCCc1ccccn1)c1ccccc1	-66.5%	-5.0%	-2.3%	12.6µM*	?
CCc1cccc2c(C(=O)CN3C(=O)N(C)C4(CCCCC4)C3=O)c[nH]c12	·	-0.6%	5.17µM*	·	?
O=C(/C=C/c1ccccc1)NC(=S)Nc1ccccc1C(=O)NC1CCCCC1	?	13.5%	13.8%	11.2µM*	4.7%
Cc1scc(C(=O)NNC(=S)NCC2CCCO2)c1C (stereo unspecified)	-24.1%	-2.7%	?	4.47µM*	18.1%
CCCCNc1nc(C)nc2c1nc(-c1ccccc1)n2CCN1CCCC1	-2.7%	·	·	-40.5%	·
CCOc1ccc(C(=O)NC(=S)Nc2ccccc2N2CCC(C)CC2)cc1[N+](=O)[O-]	3.16µM*	5.6%	18.7%	1µM*	8.4%
CCCCCCCCCCCCCCCCC(C(=O)O)C(O)(CC(=O)O)C(=O)O (stereo unspecified)	-9.9%	0.1%	29.9µM*	-12.6%	·
CCCN(CCC)c1nc(-c2ccccn2)nc2ccccc12	5.01µM*	10.3µM*	20.6µM*	3.55µM*	?
COc1ccc(-c2nc3ccc(C)cn3c2NCc2ccccc2)cc1SC1CCCCC1	·	2.8%[9.22 µM]	18.4µM*	·	?
O=C(COC(=O)/C=C/c1cccs1)Nc1ccc2ccccc2c1	-7.1%	2.1%	?	-9.0%	16.9%
CC(C)C(=O)NCCc1nc2ccccc2n1CCc1ccccc1	-2.2%	-2.8%	2.0%	-21.7%	-5.7%
COc1ccc(S(=O)(=O)NCc2ccncc2)cc1OC	?	-4.1%	-19.0%	-32.7%	7.31µM*
CCNC(=S)NNC(=O)c1cc(CC(C)C)nc2ccccc12	?	-3.2%	27.5%	0.398µM*	-11.9%
O=C(CSc1nc2ccccc2n1CCc1ccccc1)c1ccc(O)c(O)c1	?	?	?	7.94µM*	3.9%
COc1ccc(C2=NCCn3nc4cc(OC)ccc4c32)cc1	·	-4.0%[9.22 µM]	-21.6%	·	?
COc1ncc2nc(C)c(=O)n(Cc3cccs3)c2n1	-6.9%	·	·	16.1%	·
